A word on the AC50: it is the concentration giving half of the maximal activity seen.

The source made the active and inactive calls. Rule for the calls: active = hit-call score of the fitted dose curve at least 0.9, where 1 is the maximum; inactive = score below 0.9.

A short description of the experiment: UKN2_HCS_IMR90_neural_migration: University of Konstanz (UKN) Leist Lab Neural Crest Cell Migration Assay in human induced IMR90 Pluripotent Stem Cells (UKN2) (AID 2284204). The note with it: actives raise or lower the signal. The procedure:
UKN2_HCS_IMR90 is a cell-based, multiplexed-readout assay screening for neural crest cell migration and cell viability that uses IMR90 (neural crest cells differentiated from iPSC), a human embryo cell line, with measurements taken at […] after chemical dosing in a microplate: 96-well plate. UKN2, also known as cMINC, is an assay that uses IMR90 cells (neural crest cells differentiated from iPSC) as a model of neural crest cell migration. 24 hr after cell seeding, cell migration was initiated and proceeded for 24 hr. Then, chemical was applied, and after 24 hr of exposure migration and viability were assessed using high-content imaging of cells stained with calcein-AM and Hoechst H-33342.UKN2_HCS_IMR90_neural_migration is an assay component measured from the UKN2_HCS_IMR90 assay. It is designed to make measurements of neural crest cell migration, a form of morphology reporter, as detected with Fluorescence intensity signals by HCS Fluorescent Imaging.The assay endpoint UKN2_HCS_IMR90_neural_migration was analyzed with bidirectional fitting relative to DMSO as the negative control and baseline of activity. Using a type of morphology reporter, gain or loss-of-signal activity can be used to understand developmental effects. To generalize the intended target to other relatable targets, this assay endpoint is annotated to the neurodevelopment intended target family, where the subfamily is neural crest cell migration.
The wells are coated with PLO/laminin/fibronectin. Then, silicone stoppers are placed into the wells of a 96-well plate. Cells are seeded around the stoppers and allowed to attach for 24 hours. Day 0: The silicone stoppers are removed and the medium is replaced with pre-warmed, fresh N2-S medium containing the cytokines EGF and FGF. Cells are allowed to migrate into the cell free area. Day 1: 25 ul of the 5x concentrated toxicants are added to the wells. The cells plus toxicants are incubated for 24 h. Day 2: Cells are stained with calcein-AM and Hoechst (H-33342) for 30 min before imaging with a high content imaging microscope. Quantification of migration and viability is done by high content imaging analysis.
In the case of `COC(=O)N(OC)c1ccccc1COc1ccn(-c2ccc(Cl)cc2)n1`, the AC50 was 29.2 µM (active).
On to `CCCCC(CC)COC(=O)c1ccccc1C(=O)OCC(CC)CCCC` (stereo unspecified), for which the call was inactive.
Consider `CCCCOC(=O)c1ccccc1C(=O)OCCCC`, for which the compound was classed as inactive.
Same read-out and setting: for `CC(C)(C)c1ccc(CSc2cnn(C(C)(C)C)c(=O)c2Cl)cc1` the value was “inactive”; for `Cc1ccc(-c2c(Cl)nc(C#N)n2S(=O)(=O)N(C)C)cc1`, “inactive”.
With `N#Cc1nn(-c2c(Cl)cc(C(F)(F)F)cc2Cl)c(N)c1S(=O)C(F)(F)F` (stereo unspecified), the AC50 is 21.3 µM (active).
Turning to `CO/C=C(/C(=O)OC)c1ccccc1Oc1cc(Oc2ccccc2C#N)ncn1`, the compound was classed as inactive.
Consider `CN(C)C(=S)SSC(=S)N(C)C`, for which the AC50 was 1.72 µM (active).
`CCOc1cc(Oc2ccc(C(F)(F)F)cc2Cl)ccc1[N+](=O)[O-]`: the result was inactive.
Still for that read-out and setting: for `C=CC1(C)OC(=O)N(c2cc(Cl)cc(Cl)c2)C1=O` (stereo unspecified) the value was “inactive”.
In the case of `CCCCNC(=O)n1c(NC(=O)OC)nc2ccccc21`, the AC50 is 10 µM (active).

These data come from PubChem BioAssay (EPA / NIEHS).
